From PubChem BioAssay
In the library only some 9% were active in any assay of this set; here they are far more common.
HPGD inh = HPGD (human) dehydrogenase inhibition; purified HPGD, NADH fluorescence kinetic, PGE2 substrate; Potency, µM, for inactives: at the highest dose activity change, negative = inhibition, actives largely listed as inhibitors; 4.3% of 150,000 active; AID 894; also: potency is read from the fitted curve at half-maximal effect
Target sequence (P15428 whole entry, looked up): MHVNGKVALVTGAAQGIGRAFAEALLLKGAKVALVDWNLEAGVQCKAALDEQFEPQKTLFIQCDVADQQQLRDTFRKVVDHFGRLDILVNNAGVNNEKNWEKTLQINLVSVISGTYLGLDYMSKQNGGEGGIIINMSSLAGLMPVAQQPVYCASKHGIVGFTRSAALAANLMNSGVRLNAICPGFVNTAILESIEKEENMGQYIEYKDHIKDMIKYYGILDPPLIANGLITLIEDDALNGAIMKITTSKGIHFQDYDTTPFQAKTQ
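NADH formation kinetics: reaction with 30 uM PGE2 and 1 mM NAD+ (final), 20 nM enzyme, Tris-HCl pH 8 with Tween 20, after 15 min compound preincubation at room temperature. Fluorescence change, last versus first of five reads.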
ALDH1A1 block = blocks purified human ALDH1A1 activity; Purified ALDH1A1, NADH fluorescence, propionaldehyde substrate; AID 1030; Potency, µM (doses to about 75.3 µM), inactives show at the top dose activity, negative = inhibition, hits mostly inhibitors; P00352; 7.3% of 220,000 active;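 also: potency is read from the fitted curve at half-maximal effect; plate controls were no enzyme wells and a reference inhibitor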
IMPase inh = cell-permeable inhibitors of inositol monophosphatase (IMPase); CHO-M1 cells, IP1 accumulation, HTRF TR-FRET ratio; inhibition (IP1 accumulation), % at 46.1 µM; 120,000 tested, under 10 active; active = well fitted curve in the direction sought with a large enough effect in the signal ratio, not every such curve was filed as active; inconclusive = small, poorly fitted or top-dose-only effect, or a change in a side signal; inactive = no such curve, though single readings can be large or run the other way; the % refers to the signal ratio;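 also: cells stimulated with carbachol in lithium chloride buffer; plate controls were DMSO basal wells for no effect and reference inhibitor wells for full effect; higher means more IMPase inhibition seen as more IP1 and lower FRET ratio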
Target sequence (P97697 whole entry, looked up): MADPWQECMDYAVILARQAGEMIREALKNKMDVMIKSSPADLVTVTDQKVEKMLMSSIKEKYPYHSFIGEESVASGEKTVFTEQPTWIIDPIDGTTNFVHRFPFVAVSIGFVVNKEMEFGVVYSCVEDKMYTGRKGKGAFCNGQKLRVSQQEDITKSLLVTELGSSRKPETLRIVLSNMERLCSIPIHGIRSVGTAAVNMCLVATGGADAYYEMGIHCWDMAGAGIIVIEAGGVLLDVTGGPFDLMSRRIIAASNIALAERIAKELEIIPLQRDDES
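CHO-M1, 2000 cells/well, cultured 16–30 h; cpd up to 46 uM; carbachol (50 uM solution, stimulation buffer w/ 50 mM LiCl, pH 7.4), 30 min 37C; IP-One TR-FRET, 10 min RT; Ex 320/Em 665, 620; Hill-fit AC50.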
* = called active by the depositor; ? = inconclusive; · = no result shown; [ ] = dose if it differs, or a comment. Unless noted, calls follow the shape of the dose curve; as a rule, active = well fitted inhibition curve with a large enough effect (not every such curve was filed as active); inconclusive = small, poorly fitted or top-dose-only effect, or another doubt; inactive = no such curve, though single readings can be large or run the other way. Unless noted, % is scaled to controls: 0 for no effect and ±100 for the full control effect.

SMILES | HPGD inh | ALDH1A1 block | IMPase inh
Cc1cc(C)c2[nH]c(=O)c(CN(Cc3cccs3)C(=S)NCc3ccco3)cc2c1 | -16% | ? | ·
CCCn1c2ccccc2c2nnc(SCC(=O)OCC)nc21 | -29% | ? | ?
COc1ccc(C(=O)OCN2C(=O)c3ccccc3C2=O)cc1 | · | -6% | ·
O=C(CSc1ccc(-c2ccc(Cl)cc2)nn1)Nc1ccc2c(c1)OCCO2 | -8% | -2% | -1
CN(C)CC1CCCCC1C1(O)c2ccccc2CSc2sccc21 (stereo unspecified) | -6% | -2% | 15
Cc1ccc(CC(=O)Nc2cccc([N+](=O)[O-])c2)cc1 | · | -5% | ·
CC(=O)CC(C)(C)S(=O)(=O)c1ccc(Oc2ccc(S(=O)(=O)C(C)(C)CC(C)=O)cc2)cc1 | 0% | 8.9µM* | ?
Cn1cccc1Cc1nnc(SCC(=O)N2CCCC2)n1CCc1ccccc1 | -13% | ? | -4
COc1ccc(CC(=O)Nc2cccc(C(=O)Nc3cccc(C)c3)c2)cc1 | · | 1% | ·
CCNC(=S)NNc1nc(N2CCCCC2)nc(N2CCOCC2)n1 | · | -14% | ·
CC(=O)C1=C(c2ccccc2)NC(=S)NC1c1cc(Cl)c(OC(C)C)c(Cl)c1 (stereo unspecified) | -19% | 0.71µM* | 1
O=c1c2c3c(sc2n(CCN2CCCCC2)c(=O)n1Cc1ccco1)CCCCC3 | -16% | 5.6µM* | 11
Cc1csc2c(C#N)c(=O)c3c(n12)CCC3 | -24% | -8% | -14
C/C(=N\NC(=O)c1ccc(COc2ccccc2)cc1)c1ccncc1 | · | 25µM* | ·
CCOc1ccccc1C(=O)NC1CC2CCCC(C1)N2Cc1nnnn1Cc1ccco1 (stereo unspecified) | 0% | 1µM* | 10
O=C(CCCCCn1c(=O)[nH]c2ccsc2c1=O)NCc1cccs1 | ? | 4% | 2
CCOc1ccc(C(=O)Nc2cc(-c3nc4ccccc4o3)ccc2C)cc1Cl | · | · | 3
O=C(c1ccc(CNc2c(N3CCCC3)c(=O)c2=O)cc1)N1CCN(C2CCCCC2)CC1 | -19% | -5% | ·
CCc1ccc2c(c1)C(=O)C(=O)N2CC(=O)Nc1ccc(NC(=O)c2ccccn2)cc1 | · | 0.22µM* | ·
CON1C(=O)C(=O)N(OC)C(C)(C)C1(C)C | 1% | 20µM* | ·
O=C1CCCc2ccccc2N1Cc1ccc(F)cc1 | · | -34% | ·
CCCn1c(C)cc(C(=O)COc2ncnc3sccc23)c1C | -15% | -2% | 0
Cc1ccccc1N1CCN(C(=S)c2ccc(-c3cccc([N+](=O)[O-])c3)o2)CC1 | · | 8.9µM* | ·
NS(=O)(=O)c1ccc(NC(=S)NC2CCCC2)cc1 | 14µM* | ? | ·
NC1=C(c2ccc([N+](=O)[O-])cc2)C(=O)CO1 | -13% | -3% | ·
SMILES | HPGD inh | ALDH1A1 block | IMPase inh
O=[N+]([O-])c1cccc(/C=N/Nc2nc(NCc3ccccc3)nc(N3CCOCC3)n2)c1O | · | -6% | ·
CCC1(C(=O)OC)NC(c2ccco2)C2C(=O)N(c3ccccc3)C(=O)C21 (stereo unspecified) | -5% | ? | 7
CCCC(=O)Nc1ccc(Sc2ccc([N+](=O)[O-])cc2)cc1 | 18µM* | -15% | 9[1.84 µM]
CC(C)CC(=O)N1CCN(S(=O)(=O)c2ccc(Cl)cc2)CC1 | · | 6% | ·
Cc1ccccc1C(=O)Nc1sc(C)c(C)c1C(=O)c1ccccc1 | 32µM* | ? | -1
C=CCC1C=C(C)CC(CC=C)N1 (stereo unspecified) | · | 1% | ·
CCOC(=O)C(C)Oc1ccc2c(-c3cccc([N+](=O)[O-])c3)cc(=O)oc2c1 (stereo unspecified) | 35µM* | ? | -7
C/C(=N\NC(=O)c1cccnc1)c1nnn(-c2nonc2N)c1C | · | 6% | ·
COc1ccc(CN2CCS(=O)(=O)CC2)cc1OC | · | -14% | ·
COc1ccc(CC(=O)Nc2nc(-c3cccnc3)cs2)cc1 | -14% | -8% | ·
Cc1cc(Br)ccc1NC(=O)Cn1cc(S(=O)(=O)N2CCN(c3ccccc3F)CC2)c2ccccc2c1=O | · | · | 0
CCOc1ccc(N(Cc2cc3cc(OC)ccc3[nH]c2=O)C(=O)C2CCCO2)cc1 (stereo unspecified) | · | ? | 8
CSc1ccc2[nH]c(=O)cc(C)c2c1 | ? | ? | -3
Cn1c(C(=O)N2CCCC(C(=O)NCc3cccs3)C2)cc2sccc21 (stereo unspecified) | -25% | ? | -8
CCCCn1c(O)c(N=NC(=O)c2ccco2)c2ccccc21 | -24% | -1% | ·
O=c1cc(-c2cccc(O)c2)oc2ccc(O)cc12 | 7.1µM* | ? | ·
O=C(c1cccc(F)c1)N1CCC2(CC1)CCN(c1ccc(-c3ccccc3)cc1)CC2 | 4% | -7% | ·
CCCCCn1c(SCC#N)nc2cc(C(=O)NCC3CCCO3)ccc2c1=O (stereo unspecified) | 2.5µM* | 2% | 0
COc1ccc(CCNC(=O)COC(=O)CCC(=O)c2ccc(F)cc2)cc1 | · | 3% | ·
O=C1c2ccccc2C(=O)N1CCC1=CCCCC1 | -9% | -15% | -2
CN(C)CCNC(=O)c1ccc(Sc2ccc(Br)cc2)c([N+](=O)[O-])c1 | · | 11% | ·
C=CCNC(=O)C1CCC(C(=O)NCC=C)CC1 (stereo unspecified) | · | 13% | ·
Cc1cccc(-n2ncc3c(N4CC(C)CC(C)C4)ncnc32)c1 (stereo unspecified) | -30% | 25µM* | 3
COc1ccc(S(=O)(=O)N(NC2=NS(=O)(=O)c3ccccc32)C(=O)C(C)C)cc1 | · | 2% | ·
Cc1noc(C)c1C(=O)N1CCC2(CCN(Cc3ccncc3)CC2)CC1 | -8% | -14% | ·
SMILES | HPGD inh | ALDH1A1 block | IMPase inh
COCCNC(=O)CSc1nc(-c2cc(OC)c(OC)c(OC)c2)[nH]c1-c1ccc(Cl)cc1 | · | · | -4
COc1ccc(S(=O)(=O)N(CC(=O)NC(C)c2ccccc2)c2ccc(C)cc2)cc1OC (stereo unspecified) | · | · | -5
COc1cc(CN(C)CC(=O)c2[nH]c(C)c(C(C)=O)c2C)ccc1OC(F)F | -17% | 3.5µM* | 23
O=S(=O)(c1ccccc1)N1CCC2(CCN(c3ncccn3)CC2)CC1 | -13% | 0% | ·
Oc1ccccc1C1=NOC(O)(C(F)F)C1 (stereo unspecified) | 16µM* | 1% | 5
Cc1cccc(CNc2ccnc(-c3ccccc3CN(C)C)n2)c1 | -16% | -3% | ·
COc1cc(C=C(c2nc3ccccc3s2)c2nc3ccccc3s2)ccc1O | -17% | -9% | ·
O=C(Nc1ccc(N2CCCC2)cc1)c1cccc(-c2cc3ccccc3oc2=O)c1 | 8.9µM* | 2.2µM* | 7
CCN(CCn1cccn1)Cc1nc(Cc2cccc(F)c2)no1 | · | 2% | ·
COc1ccccc1CNc1ccnc(-c2ccc(C(=O)N(C)C)cc2)n1 | · | -5% | ·
COc1ccccc1/C=C/C=N/n1c(C2CCCCC2)n[nH]c1=S | 7.1µM* | ? | 11
CC(=O)c1ccc(N2CCN(Cc3nc(Cc4ccccc4)no3)CC2)cc1 | · | 18µM* | ·
O=C(CCN1CCCCC1)c1ccc2c(c1)OCO2 | ? | ? | 8
CCn1c(=O)cc(OCC(=O)O)c2ccccc21 | · | -4% | 4
CCCCCCCCCCCCC(C(=O)O)C(C)C(=O)O (stereo unspecified) | -19% | 5% | ·
